Percent Effect data for 8 molecules are collected here from ChEMBL document CHEMBL3988442, “University of Dundee, Small-Polar-MMV Screening Library” (2021).

For some of these results: Measured potencies and affinities stand elsewhere.

Design in all cases: scale not given: direction of the effect not stated beside the values
The target in test [1] is Protein translocase subunit SecA (Escherichia coli (strain K12)) (UniProt P10408). The test can be described thus: Assay to Identify E. coli SecA ATPase Inhibitors. The note with it: 30 µM. The test is classed as functional.
Test [2] concerns the target T1, Ubiquitin-activating enzyme e1, putative (Leishmania donovani (strain BPK282A1)) (UniProt E9BSI1).
T1 sequence (whole entry): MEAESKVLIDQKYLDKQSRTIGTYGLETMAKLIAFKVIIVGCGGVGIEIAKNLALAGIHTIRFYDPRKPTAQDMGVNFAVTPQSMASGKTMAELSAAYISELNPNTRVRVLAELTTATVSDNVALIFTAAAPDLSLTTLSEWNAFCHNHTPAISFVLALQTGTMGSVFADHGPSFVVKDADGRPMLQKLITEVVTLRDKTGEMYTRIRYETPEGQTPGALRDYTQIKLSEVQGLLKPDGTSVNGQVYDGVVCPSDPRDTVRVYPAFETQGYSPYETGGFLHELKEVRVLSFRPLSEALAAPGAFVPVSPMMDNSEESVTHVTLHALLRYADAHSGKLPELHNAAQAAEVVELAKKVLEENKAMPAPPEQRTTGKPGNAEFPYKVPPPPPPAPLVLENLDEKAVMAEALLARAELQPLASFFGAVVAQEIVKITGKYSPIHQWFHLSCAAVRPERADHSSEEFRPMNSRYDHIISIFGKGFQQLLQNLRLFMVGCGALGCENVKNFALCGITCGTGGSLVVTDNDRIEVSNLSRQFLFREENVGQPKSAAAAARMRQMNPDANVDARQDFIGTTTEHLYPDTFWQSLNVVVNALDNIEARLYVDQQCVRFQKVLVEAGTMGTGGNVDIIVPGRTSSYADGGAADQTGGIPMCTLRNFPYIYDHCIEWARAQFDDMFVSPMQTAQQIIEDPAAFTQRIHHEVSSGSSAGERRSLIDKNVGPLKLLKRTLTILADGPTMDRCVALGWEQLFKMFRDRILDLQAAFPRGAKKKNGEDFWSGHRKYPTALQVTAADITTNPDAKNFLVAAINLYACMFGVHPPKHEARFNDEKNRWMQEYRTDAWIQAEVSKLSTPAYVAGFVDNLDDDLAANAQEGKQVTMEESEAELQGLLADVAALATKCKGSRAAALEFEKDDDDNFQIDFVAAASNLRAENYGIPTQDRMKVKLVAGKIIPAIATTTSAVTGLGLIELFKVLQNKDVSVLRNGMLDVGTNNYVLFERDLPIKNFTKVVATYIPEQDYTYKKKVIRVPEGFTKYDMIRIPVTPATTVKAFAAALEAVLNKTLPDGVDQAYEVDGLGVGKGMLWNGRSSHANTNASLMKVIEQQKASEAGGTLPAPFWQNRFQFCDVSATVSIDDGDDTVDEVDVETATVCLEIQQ
The test can be described thus: Leishmania donovani Ubiquitin Activating Enzyme (LdE1). The test is classed as functional. The note with it: 30 µM.

For test [3], the target named is AMP-activated protein kinase, AMPK (Homo sapiens) (UniProt P54646+O43741+P54619+Q9UGJ0+Q9Y478+Q13131+Q9UGI9). The test can be described thus: AMP-dependent Kinase enzyme assay. An in vitro enzyme assay that detects ADP turnover that is directly proportional to AMPK activity. This uses naive AMPK that is activated during the assay with MK-8722. The note with it: 30 µM. It counts as functional.

In test [4] the target is Sialic acid-binding Ig-like lectin 9 (Homo sapiens) (UniProt Q9Y336). Nature of the test: Hs-Siglec9 ALPHAscreen SOP 20170721. The note with it: 10 µM.
In a further test the test system is Trypanosoma cruzi. Nature of the test: Trypanosoma cruzi phosphomannomutase and mannose-1-phosphate guanylyltransferase assay. It counts as functional. To be noted: 10 µM.
Test [5] concerns the target T2, Arginase-2, mitochondrial (Homo sapiens) (UniProt P78540).
T2 sequence (whole entry): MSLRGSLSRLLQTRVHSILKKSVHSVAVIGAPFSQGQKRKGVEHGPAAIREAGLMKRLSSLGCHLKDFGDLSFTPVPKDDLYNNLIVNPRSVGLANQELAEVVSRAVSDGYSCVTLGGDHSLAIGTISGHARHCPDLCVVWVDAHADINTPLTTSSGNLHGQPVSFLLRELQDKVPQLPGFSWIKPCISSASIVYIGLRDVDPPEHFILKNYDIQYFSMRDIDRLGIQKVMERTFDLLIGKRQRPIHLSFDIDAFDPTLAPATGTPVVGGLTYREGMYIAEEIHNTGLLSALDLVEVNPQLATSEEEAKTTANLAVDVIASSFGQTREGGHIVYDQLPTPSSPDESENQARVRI
Nature of the test: in vitro enzyme assay to detect the production of urea directly proportional to the activity of Arginase II. Also: in the data most compounds retested in dose-response had high values. The test is classed as functional. The note with it: 33.3 µM.

The target in test [6] is T3, Proteasome subunit beta (Trypanosoma cruzi) (UniProt O96673).
T3 sequence (whole entry): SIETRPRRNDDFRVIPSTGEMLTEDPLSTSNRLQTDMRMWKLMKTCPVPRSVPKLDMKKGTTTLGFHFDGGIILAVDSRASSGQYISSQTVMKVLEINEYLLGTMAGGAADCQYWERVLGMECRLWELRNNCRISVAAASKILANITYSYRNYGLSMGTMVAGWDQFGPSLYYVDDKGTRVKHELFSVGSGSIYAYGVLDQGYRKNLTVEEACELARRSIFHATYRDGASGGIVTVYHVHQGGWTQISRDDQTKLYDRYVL
Nature of the test: Trypanosoma cruzi proteasome chymotrypsin-like activity (TcProtChymo) assay. Also: in the data most compounds retested in dose-response had high values. The note with it: 9.37 µM. The test is classed as functional.

Another test is filed under the species Homo sapiens. Nature of the test: To identify inhibition of the IFN signalling (Jak-Stat) pathway via expression of an eGFP reporter gene under the control of an IFN-stimulated response element (ISRE) containing MxA promoter. The test is classed as functional. The note with it: 30 µM. Background: A reporter such as luciferase makes a cellular process visible.

In test [7] the target is T4, Tyrosyl-tRNA synthetase, putative (Trypanosoma cruzi (strain CL Brener)) (UniProt Q4DSP6).
T4 sequence (whole entry): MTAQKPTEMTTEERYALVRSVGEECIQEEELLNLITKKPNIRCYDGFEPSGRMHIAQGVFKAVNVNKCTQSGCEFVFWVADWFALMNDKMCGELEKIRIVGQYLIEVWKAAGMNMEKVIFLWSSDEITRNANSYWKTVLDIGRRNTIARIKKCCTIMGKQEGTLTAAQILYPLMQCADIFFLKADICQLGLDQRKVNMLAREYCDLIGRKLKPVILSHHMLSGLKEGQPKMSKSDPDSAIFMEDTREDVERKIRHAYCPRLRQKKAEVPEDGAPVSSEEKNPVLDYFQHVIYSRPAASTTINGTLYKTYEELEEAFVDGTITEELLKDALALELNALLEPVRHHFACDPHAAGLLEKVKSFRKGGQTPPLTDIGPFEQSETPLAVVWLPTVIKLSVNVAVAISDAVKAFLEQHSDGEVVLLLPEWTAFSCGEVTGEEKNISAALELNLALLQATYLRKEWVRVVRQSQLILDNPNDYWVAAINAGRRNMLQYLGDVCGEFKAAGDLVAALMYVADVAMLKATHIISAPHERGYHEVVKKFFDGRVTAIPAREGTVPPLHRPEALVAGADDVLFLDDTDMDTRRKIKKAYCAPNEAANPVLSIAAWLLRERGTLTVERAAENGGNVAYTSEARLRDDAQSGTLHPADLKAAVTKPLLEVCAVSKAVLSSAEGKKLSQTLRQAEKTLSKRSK
Nature of the test: Trypanosoma cruzi tyrosyl tRNA synthetase (TcYRS) _High Tyrosine SOP. Also: in the data most compounds retested in dose-response had high values. The test is classed as functional. The note with it: 30 µM.

Test [8] has as its target T4, Tyrosyl-tRNA synthetase, putative (Trypanosoma cruzi (strain CL Brener)). Nature of the test: Trypanosoma cruzi tyrosyl tRNA synthetase (TcYRS) SOP. The test is classed as functional. The note with it: 30 µM.
In test [9] the target is Chromo domain-containing protein 1 (Saccharomyces cerevisiae (strain ATCC 204508 / S288c) (Baker's yeast)) (UniProt P32657). Nature of the test: ScCHD-1 Enzyme Inhibition Assay. Also: in the data most compounds retested in dose-response had high values. The test is classed as functional. The note with it: 30 µM.
Chromo domain-containing protein 1 (Saccharomyces cerevisiae (strain ATCC 204508 / S288c) (Baker's yeast)), sequence (P32657 whole entry, the tested form may be a part): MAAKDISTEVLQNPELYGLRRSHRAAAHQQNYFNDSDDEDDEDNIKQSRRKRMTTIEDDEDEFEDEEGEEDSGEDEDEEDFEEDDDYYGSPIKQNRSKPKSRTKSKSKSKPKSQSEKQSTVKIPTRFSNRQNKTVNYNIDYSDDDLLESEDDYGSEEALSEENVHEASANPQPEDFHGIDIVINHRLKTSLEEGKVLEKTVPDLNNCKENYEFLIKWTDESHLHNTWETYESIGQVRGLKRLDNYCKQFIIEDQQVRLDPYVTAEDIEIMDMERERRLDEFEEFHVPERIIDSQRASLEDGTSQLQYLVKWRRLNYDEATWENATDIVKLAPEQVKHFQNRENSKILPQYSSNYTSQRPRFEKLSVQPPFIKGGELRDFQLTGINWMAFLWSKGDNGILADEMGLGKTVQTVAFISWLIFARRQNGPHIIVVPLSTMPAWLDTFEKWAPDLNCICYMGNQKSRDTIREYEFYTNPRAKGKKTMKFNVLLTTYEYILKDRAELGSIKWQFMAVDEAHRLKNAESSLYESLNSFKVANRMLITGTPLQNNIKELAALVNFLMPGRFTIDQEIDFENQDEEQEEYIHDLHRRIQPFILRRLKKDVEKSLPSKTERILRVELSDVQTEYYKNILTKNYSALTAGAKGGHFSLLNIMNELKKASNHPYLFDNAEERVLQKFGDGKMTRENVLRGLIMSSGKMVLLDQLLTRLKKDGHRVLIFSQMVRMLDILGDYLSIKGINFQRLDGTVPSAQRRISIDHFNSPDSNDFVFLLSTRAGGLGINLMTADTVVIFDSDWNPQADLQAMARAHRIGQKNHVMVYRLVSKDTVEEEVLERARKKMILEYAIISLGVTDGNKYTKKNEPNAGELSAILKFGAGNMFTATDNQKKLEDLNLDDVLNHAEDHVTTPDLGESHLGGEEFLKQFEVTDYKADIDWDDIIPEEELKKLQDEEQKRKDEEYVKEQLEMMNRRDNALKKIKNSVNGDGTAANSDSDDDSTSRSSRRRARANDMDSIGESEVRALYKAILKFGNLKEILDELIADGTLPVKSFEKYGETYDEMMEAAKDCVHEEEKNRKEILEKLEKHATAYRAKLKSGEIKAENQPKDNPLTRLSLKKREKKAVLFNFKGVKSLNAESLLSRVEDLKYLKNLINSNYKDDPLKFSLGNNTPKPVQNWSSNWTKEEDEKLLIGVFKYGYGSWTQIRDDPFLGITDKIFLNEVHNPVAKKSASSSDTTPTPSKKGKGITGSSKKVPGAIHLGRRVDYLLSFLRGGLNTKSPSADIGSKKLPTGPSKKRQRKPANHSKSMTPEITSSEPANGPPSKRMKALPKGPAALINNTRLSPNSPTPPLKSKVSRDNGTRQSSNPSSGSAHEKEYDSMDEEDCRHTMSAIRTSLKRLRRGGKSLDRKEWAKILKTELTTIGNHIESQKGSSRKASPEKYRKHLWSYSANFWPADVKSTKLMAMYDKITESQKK

Sialic acid-binding Ig-like lectin 9 (Homo sapiens), sequence (Q9Y336 whole entry): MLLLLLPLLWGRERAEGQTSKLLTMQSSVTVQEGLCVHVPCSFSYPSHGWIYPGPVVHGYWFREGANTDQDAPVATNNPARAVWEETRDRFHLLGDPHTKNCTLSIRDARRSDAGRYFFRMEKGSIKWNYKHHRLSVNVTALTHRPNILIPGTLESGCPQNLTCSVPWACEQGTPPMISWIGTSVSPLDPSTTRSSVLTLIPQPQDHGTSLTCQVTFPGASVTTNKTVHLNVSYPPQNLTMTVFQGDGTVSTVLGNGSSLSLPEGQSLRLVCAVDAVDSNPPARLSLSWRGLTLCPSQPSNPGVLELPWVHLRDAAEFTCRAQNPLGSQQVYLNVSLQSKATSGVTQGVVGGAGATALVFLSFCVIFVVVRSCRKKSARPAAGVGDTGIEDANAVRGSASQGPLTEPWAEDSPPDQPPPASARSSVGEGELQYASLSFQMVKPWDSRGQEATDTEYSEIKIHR
Protein translocase subunit SecA (Escherichia coli (strain K12)), sequence (P10408 whole entry): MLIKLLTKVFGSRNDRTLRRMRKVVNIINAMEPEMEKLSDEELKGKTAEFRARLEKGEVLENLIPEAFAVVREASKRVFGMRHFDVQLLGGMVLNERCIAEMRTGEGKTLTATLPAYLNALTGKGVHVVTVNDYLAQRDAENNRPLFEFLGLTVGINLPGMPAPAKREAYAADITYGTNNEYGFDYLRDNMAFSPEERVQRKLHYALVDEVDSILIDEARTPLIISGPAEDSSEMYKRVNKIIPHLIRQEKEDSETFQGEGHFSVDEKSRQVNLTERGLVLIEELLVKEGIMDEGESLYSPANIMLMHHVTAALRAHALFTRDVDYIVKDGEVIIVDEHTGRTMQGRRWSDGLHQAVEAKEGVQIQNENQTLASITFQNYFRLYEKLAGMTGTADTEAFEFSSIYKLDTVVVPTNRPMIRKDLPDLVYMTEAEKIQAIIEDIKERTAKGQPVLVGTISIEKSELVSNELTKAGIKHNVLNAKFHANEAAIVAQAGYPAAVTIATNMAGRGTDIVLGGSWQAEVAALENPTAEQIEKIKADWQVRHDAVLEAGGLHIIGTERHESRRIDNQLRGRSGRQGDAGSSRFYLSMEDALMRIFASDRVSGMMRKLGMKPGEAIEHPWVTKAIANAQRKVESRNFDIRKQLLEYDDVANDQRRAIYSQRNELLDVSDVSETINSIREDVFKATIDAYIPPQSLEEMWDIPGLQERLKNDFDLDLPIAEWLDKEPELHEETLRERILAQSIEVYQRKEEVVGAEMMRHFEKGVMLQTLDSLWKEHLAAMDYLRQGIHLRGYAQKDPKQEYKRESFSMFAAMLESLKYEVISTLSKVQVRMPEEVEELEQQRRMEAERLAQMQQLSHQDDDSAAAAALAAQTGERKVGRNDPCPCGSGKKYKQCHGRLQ

Take `CC(C)c1nccn1C1CCCN(C(=O)c2cnc[nH]2)C1` (stereo not drawn): the Percent Effect in [1] is -5.4%; in test [2], 10.5%; in test [3], -5.59%; in [4] it was 16.2%; with Trypanosoma cruzi, 5.32%; in test [5] it was 0.719%. Besides, the Percent Effect was 10.1% in [6]; -0.618% in the test listed under Homo sapiens; 5.42% in test [7]; 16.1% in test [8]; -3.38% in test [9].
On to `Cc1nc(CN2CCOC(c3nc(C(C)C)n[nH]3)C2)oc1C` (stereo not drawn), for which the Percent Effect was -1.29% in test [1]; 5.06% in [2]; 3.22% in [3]; 7.38% in [4]; 2.74% in the test with Trypanosoma cruzi; 2.66% in [5]. The Percent Effect in test [6] is 1.72%; in the test listed under Homo sapiens, -4.74%; in [7], 3.45%; in [8] it was 8.86%; in [9] it was -3.77%.
On to `c1nc(CCC2CCCN2)cc(N2CCCOCC2)n1` (stereo not drawn), for which the Percent Effect is -4.1% in test [1]; 9.46% in test [2]; 11.8% in test [3]; -4.56% in test [4]; -6.13% with Trypanosoma cruzi; -3.02% in [5]. For the same molecule, the Percent Effect in test [6] was 9.36%; in the test filed under Homo sapiens it was 10.3%; in test [7], 3.23%; in test [8] it was 6.49%; in test [9], -5.74%.
Take `O=C(Cn1cccnc1=O)NC(Cc1ccsc1)c1ccccn1` (stereo not drawn): the Percent Effect in test [1] is -10%; in test [2], 14.9%; in [3], 0.845%; in [4], 8.55%; in the test with Trypanosoma cruzi, 1.98%; in test [5], 0.232%. For the same molecule, the Percent Effect in [6] is 5.3%; in the test listed under Homo sapiens it was 2.88%; in test [7], 5.38%; in test [8], 9.09%; in [9], -19.6%.
Take `CCC(O)CNC(=O)c1coc(COc2ccc3sc(C)nc3c2)n1` (stereo not drawn): the Percent Effect in test [1] is -6.39%; in test [2], -2.74%; in [3] it was -4.19%; in test [4], -4.04%; in the test on Trypanosoma cruzi, -0.392%; in test [5], -2.73%. Moreover, the Percent Effect was 0.71% in test [6]; 50% in the test filed under Homo sapiens; -1.07% in test [7]; 0% in test [8]; 2.81% in [9].
As to `Cc1ccc(OCC(=O)NS(=O)(=O)c2cccnc2)cc1C`, the Percent Effect in test [1] was 0.796%; in test [2] it was 15.8%; in test [3] it was 3.98%; in [4], -2.26%; in the test on Trypanosoma cruzi, -7.52%; in [5] it was -3.45%. Moreover, the Percent Effect in [6] was 17.4%; in the test listed under Homo sapiens, 29.1%; in [7] it was -1.47%; in [8] it was 4.88%; in [9] it was -9.25%.
In the case of `COc1ncccc1NC(=O)N1CCC(CN2CCOCC2)CC1`, the Percent Effect was 2.03% in test [1]; 2.67% in [2]; -10.3% in [3]; 11.1% in test [4]; 5.55% with Trypanosoma cruzi; 17.7% in [5]. Further, the Percent Effect is 7.15% in test [6]; -13.1% in the test listed under Homo sapiens; 2.73% in test [7]; 6.17% in test [8]; 0.459% in test [9].
Consider `CCSCCNC(=O)C(c1cccc(F)c1)N(C)C` (stereo not drawn), for which the Percent Effect in test [1] is -5.79%; in test [2], 8.11%; in test [3], -0.968%; in test [4] it was -3.42%; with Trypanosoma cruzi it was -4.44%; in test [5], -0.952%. For the same molecule, the Percent Effect in [6] was 13.8%; in the test filed under Homo sapiens, 20.7%; in test [7] it was 6.88%; in test [8], 7.32%; in test [9] it was -3.55%.
